# Values joined by “and” are separate entries in the source; they are usually repeats but may differ in a detail not shown here. Identical values can stand only once. Inconclusive results are not listed. Where a call stands in place of a potency, no number is given. A number with no mark means an inactive call. Active and inactive are the calls of the source. Unless noted, the call rests on the fitted dose curve; in most records, active means well fitted curve in the direction sought with a large enough effect; inconclusive means small, poorly fitted or top-dose-only effect, or another doubt; inactive means no such curve, though single readings can be large; an effect the other way counts as inactive or inconclusive.
# Experiments:
# [1] = molecular target: Cellular tumor antigen p53 (Homo sapiens) (UniProt P04637); assay: Primary qHTS for small molecule compounds that upregulate eGFP-tagged delta133p53alpha (in N-terminal) cells. (AID 2060322); settings: NCI-H358 eGFP-delta133p53alpha fluorescence, 24 h; activation: active compounds read high; further: nearly all actives have a fitted effect of over 75% in size; further: potency means the concentration at half of the fitted maximal effect; on activation: series mostly up to about 56 µM
# Cellular tumor antigen p53 (Homo sapiens), sequence (P04637 whole entry, looked up): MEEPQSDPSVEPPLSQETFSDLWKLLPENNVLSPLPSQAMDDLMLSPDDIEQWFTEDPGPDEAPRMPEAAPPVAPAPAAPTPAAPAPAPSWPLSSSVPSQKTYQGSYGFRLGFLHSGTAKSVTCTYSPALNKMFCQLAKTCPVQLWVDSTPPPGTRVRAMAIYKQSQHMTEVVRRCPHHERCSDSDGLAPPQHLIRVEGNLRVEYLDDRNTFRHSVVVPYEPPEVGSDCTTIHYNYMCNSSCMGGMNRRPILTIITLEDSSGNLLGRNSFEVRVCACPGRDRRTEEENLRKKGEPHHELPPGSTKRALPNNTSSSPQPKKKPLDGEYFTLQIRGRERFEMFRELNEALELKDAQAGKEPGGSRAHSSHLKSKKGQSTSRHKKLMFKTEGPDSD
# Summary of the method: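 NCI-H358 cells pre-induced 24 h with 10 ng/ml doxycycline to express N-terminal eGFP-delta133p53alpha, then dosed 24 h at 37C without doxycycline; fixed, Hoechst-stained, GFP intensity by laser scanning cytometry, normalized to DMSO (0%) and 57.5 uM 5-azacytidine (100%).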
# [2] = molecular target: Aldehyde dehydrogenase, mitochondrial (Homo sapiens) (UniProt P05091); assay: qHTS for Inhibitors of the Aldehyde Dehydrogenase Family (ALDH2) Validation screens (AID 2061302; active means well fitted inhibition curve with a large enough effect; title and protocol of this record describe different tests; further: potency means the concentration at half of the fitted maximal effect)
# [3] = molecular target: Retinaldehyde dehydrogenase 3 (Homo sapiens) (UniProt P47895); assay: qHTS for Inhibitors of the Aldehyde Dehydrogenase Family (ALDH1A3) Validation screen (AID 2061312); further: nearly all actives have a fitted effect of over 45% in size; further: potency means the concentration at half of the fitted maximal effect
# [4] = molecular target: Aldehyde dehydrogenase, mitochondrial (Homo sapiens) (UniProt P05091); assay: qHTS for Inhibitors of the Aldehyde Dehydrogenase Family (ALDH2) Confirmatory screens (AID 2061303; active means well fitted inhibition curve with a large enough effect; title and protocol of this record describe different tests; further: nearly all actives have a fitted effect of over 45% in size)
# [5] = molecular target: Aldehyde dehydrogenase, mitochondrial (Homo sapiens) (UniProt P05091); assay: qHTS for Inhibitors of the Aldehyde Dehydrogenase Family (ALDH2) Primary screen (AID 2061308); further: nearly all actives have a fitted effect of over 55% in size
# [6] = molecular target: Retinal dehydrogenase 2 (Homo sapiens) (UniProt O94788); assay: qHTS for Inhibitors of the Aldehyde Dehydrogenase Family (ALDH1A2) Confirmation screens (AID 2061314); further: nearly all actives have a fitted effect of over 65% in size
# [7] = molecular target: Retinaldehyde dehydrogenase 3 (Homo sapiens) (UniProt P47895); assay: qHTS for Inhibitors of the Aldehyde Dehydrogenase Family (ALDH1A3) Primary screen (AID 2061315); further: potency means the concentration at half of the fitted maximal effect
# [8] = qHTS for Inhibitors of the Aldehyde Dehydrogenase Family (ALDH1A2, ALDH1A3, ALDH2, ALDH3A1) (AID 2061307); further: nearly all actives have a fitted effect of over 50% in size
# [9] = BET inhibitor-based combinations targeting novel dependencies in MECOM-rearranged (r) AML: SET-2 cell line (AID 2202231); settings: SET-2 AML cells viability, CellTiter-Glo luminescence, 48 h; viability: active compounds read low, concentration not given here; further: nearly all actives have a fitted effect of over 35% in size; further: potency means the concentration at half of the fitted maximal effect
# Summary of the method: (§1)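 500 cells/well; 11-pt dose curve; 48 h, standard incubator; CellTiter-Glo luminescence after 15 min RT; DMSO/empty-well normalization; AUC plus Z-AUC (mean-centered within each line).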
# [10] = BET inhibitor-based combinations targeting novel dependencies in MECOM-rearranged (r) AML: OCI-AML3 cell line (AID 2202232); settings: Potency: OCI-AML3 viability; further: nearly all actives have a fitted effect of over 35% in size; further: potency means the concentration at half of the fitted maximal effect
# Summary of the method: as §1
# [11] = BET inhibitor-based combinations targeting novel dependencies in MECOM-rearranged (r) AML: UCSD-AML1 cell line (AID 2202235); further: potency means the concentration at half of the fitted maximal effect; nearly all actives have a fitted effect of over 40% in size
# Summary of the method: (§2)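 Cells were plated at 500 per well and exposed to each drug across an 11-point dose range for 48 hr at standard incubator conditions. Viability was read by CellTiter-Glo luminescence, and activity was expressed as AUC and per-cell-line Z-transformed AUC.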
# [12] = BET inhibitor-based combinations targeting novel dependencies in MECOM-rearranged (r) AML: AML-191 cell line (AID 2202236; further: nearly all actives have a fitted effect of over 35% in size; further: potency means the concentration at half of the fitted maximal effect)
# Summary of the method: as §1
# [13] = molecular target: Aldehyde dehydrogenase 1A1 (Homo sapiens) (UniProt P00352); assay: qHTS for Inhibitors of the Aldehyde Dehydrogenase Family (ALDH1A1) Confirmatory screens (AID 2061316); further: nearly all actives have a fitted effect of over 65% in size; further: potency means the concentration at half of the fitted maximal effect
# [14] = BET inhibitor-based combinations targeting novel dependencies in MECOM-rearranged (r) AML: MV-4-11 cell line (AID 2202233); further: nearly all actives have a fitted effect of over 45% in size
# Summary of the method: as §2
# [15] = BET inhibitor-based combinations targeting novel dependencies in MECOM-rearranged (r) AML: AML-194 cell line (AID 2202237; further: nearly all actives have a fitted effect of over 40% in size)
# Summary of the method: as §1
# [16] = molecular target: Retinaldehyde dehydrogenase 3 (Homo sapiens) (UniProt P47895); assay: qHTS for Inhibitors of the Aldehyde Dehydrogenase Family (ALDH1A3) Confirmatory screens (AID 2061311); further: nearly all actives have a fitted effect of over 60% in size; further: potency means the concentration at half of the fitted maximal effect
compound,measurement,setting,value
CCNC(=O)[C@H]1O[C@@H](n2cnc3c(N)ncnc32)[C@H](O)[C@@H]1O,activation,[1],1.33%
same,Potency,[2],inactive
same,Potency,[3],inactive
CCC1NC(=O)C2C(Cl)C(Cl)CN2C(=O)C(CC)NC(=O)CC(c2ccccc2)NC(=O)C(CO)NC1=O (stereo not given),activation,[1],-6.87%
same,Potency,[4],inactive
same,Potency,[5],inactive
same,Potency,[6],inactive
same,Potency,[7],inactive
CCC(C)C1NC(=O)C(C(C)=O)=C1O (stereo not given),activation,[1],13%
same,Potency,[4],inactive
same,Potency,[8],inactive
same,Potency,[5],inactive
same,Potency,[7],inactive
Cc1sc2ccccc2c1CC1=NCCN1,activation,[1],-35.5%
same,Potency,[2],inactive
same,Potency,[3],inactive
COC[C@H]1OC(=O)c2coc3c2[C@@]1(C)C1=C(C3=O)C2CCC(=O)[C@@]2(C)C[C@H]1OC(C)=O (stereo not given in full),activation,[1],-11.7%
same,Potency,[2],inactive
same,Potency,[3],7.08 µM (active)
same,Potency,[9],18.6 µM (active)
same,Potency,[10],7.42 µM (active)
same,Potency,[11],5.9 µM (active)
same,Potency,[12],6.61 µM (active)
CC(=O)O[C@H]1CC[C@@]2(CI)C(=CC[C@@H]3[C@@H]2CC[C@]2(C)C(=O)CC[C@@H]32)C1,activation,[1],13.7%
same,Potency,[8],inactive
same,Potency,[13],10.1 µM (active)
CC(=O)c1c(O)c(C)c(O)c(Cc2c(O)c3c(c(C(=O)/C=C/c4ccccc4)c2O)OC(C)(C)C=C3)c1O,activation,[1],-54.1%
same,Potency,[2],8.91 µM (active)
same,Potency,[10],inactive
same,Potency,[14],inactive
same,Potency,[15],inactive
CCN1C[C@]2(COC(=O)c3ccccc3N3C(=O)C[C@H](C)C3=O)CC[C@H](OC)[C@@]34[C@@H]5C[C@H]6[C@H](OC)[C@@H]5[C@](O)(C[C@@H]6OC)[C@](O)([C@@H](OC)[C@H]23)[C@@H]14,activation,[1],10.3%
same,Potency,[4],inactive
same,Potency,[8],inactive
same,Potency,[5],inactive
same,Potency,[16],inactive
same,Potency,[6],inactive
same,Potency,[7],inactive
same,Potency,[13],inactive
CN(C(=O)CN1C(=O)COc2cc(Cl)c(Cl)cc21)[C@@H](CN1CCCC1)c1ccc(-c2cccc(C(N)=O)c2)cc1,Potency,[1],21.3 µM (active)
same,Potency,[5],inactive
COc1cc(N2CCN(C)CC2)ccc1N,activation,[1],20%
same,Potency,[8],inactive
same,Potency,[5],inactive
same,Potency,[16],25.2 µM (active)
same,Potency,[7],1.26 µM (active)
COc1ccc2c(c1)c(CCN(C)C)cn2S(=O)(=O)c1ccccc1,activation,[1],7.16%
same,Potency,[4],inactive
same,Potency,[8],inactive
same,Potency,[5],inactive
same,Potency,[16],inactive
same,Potency,[3],inactive
same,Potency,[6],inactive
same,Potency,[7],inactive
C[N+]1(C)CCc2cc3c(cc2[C@H]1[C@@H]1OC(=O)c2c1ccc1c2OCO1)OCO3,activation,[1],-3.8%
same,Potency,[2],inactive
same,Potency,[3],inactive
CN[C@@H]1C[C@@H](c2ccc(Cl)c(Cl)c2)c2ccccc21,activation,[1],-33.4%
same,Potency,[2],inactive
same,Potency,[3],inactive
CC(=O)OC12C(O)C(C)C3(O)C4C=C(C)C(=O)C4CC(CO)=CC3C1C2(C)C (stereo not given),activation,[1],-3.05%
same,Potency,[5],inactive
CC/C=C/C=C/C1(C)OC(OC)=C(C(=O)C2C(C)C(=O)c3cc(OC)c(O)c(O)c3C2(C)O)C1=O (stereo not given),activation,[1],0.893%
same,Potency,[8],inactive
same,Potency,[5],inactive
same,Potency,[16],11 µM (active)
NCCc1c[nH]c2ccc(C(N)=O)cc12,activation,[1],-19.7%
same,Potency,[2],inactive
same,Potency,[3],inactive
CCc1[nH]c2ccc(OC)cc2c1CCN(C)C,activation,[1],8.59%
same,Potency,[4],inactive
same,Potency,[5],inactive
same,Potency,[16],inactive
Cc1c(N[C@@H](c2nnc(-c3ccc(C#N)cc3)o2)[C@H](C)O)ccc(C#N)c1Cl,activation,[1],21%
same,Potency,[4],inactive
same,Potency,[5],inactive
same,Potency,[6],inactive
same,Potency,[7],inactive
same,Potency,[13],inactive
CCCN(CCC)[C@@H]1CCc2ccc3[nH]c(C#N)cc3c2C1,activation,[1],19.1%
same,Potency,[4],inactive
same,Potency,[8],inactive
same,Potency,[5],inactive
same,Potency,[16],inactive
same,Potency,[6],inactive
same,Potency,[7],inactive
CC(=O)[C@H]1CC[C@H]2[C@@H]3CC[C@H]4C[C@H](O)CC[C@]4(C)[C@H]3C(=O)C[C@]12C,activation,[1],-36.8% and -33%
same,Potency,[2],inactive
same,Potency,[3],inactive
OCCCCC#Cc1cncc(OC[C@@H]2CCN2)c1,activation,[1],-1.43%
same,Potency,[5],inactive
COC(=O)[C@@H](N)CCCN=C(N)N[N+](=O)[O-],activation,[1],-9.21% and -14.8%
same,Potency,[2],inactive
same,Potency,[3],inactive
same,viability,[9],109%
same,Potency,[10],inactive
same,Potency,[12],inactive
same,Potency,[15],inactive
O=[N+]([O-])c1cc(O)c(O)c([N+](=O)[O-])c1,activation,[1],-0.323%
same,Potency,[8],inactive
same,Potency,[16],10.1 µM (active)
O=C1CN=C(c2cccc(Br)c2)c2oc3ccccc3c2N1,activation,[1],-24.3%
same,Potency,[5],inactive
same,Potency,[3],inactive
same,Potency,[7],inactive
CC1(C)C(=O)N(c2ccc(C#N)c(C(F)(F)F)c2)C(=O)N1CCCCO,activation,[1],-17.7%
same,Potency,[5],inactive
same,Potency,[3],inactive
same,Potency,[7],inactive
C#CC1(O)CCC2C3CCC4=CC(=O)CCC4=C3C=CC21C (stereo not given),activation,[1],-16.3%
same,Potency,[5],inactive
CCOC(=O)C1(CCc2ccccc2)CCN(Cc2ccc(NC(C)=O)cc2)CC1,activation,[1],-12.4%
same,Potency,[5],inactive
same,Potency,[3],inactive
same,Potency,[7],inactive
